Experimental data: the supplement of paper PMC11634586
Where a name gives a salt, the structure may show the parent alone. Unmarked numbers belong to inactive results.

The compounds below were run on NCI-H1688 (assay: inhibition of cell viability relative to untreated control (fraction); higher = stronger growth inhibition, active = 0.5 or more). Details: 30 µM; 24 h.
Outline: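 Viability of NCI-H1688 small cell lung cancer cells was assessed with Cell Counting Kit-8 by absorbance at 450 nm, in triplicate, after a 24 h exposure to a natural compound library (TargetMol) at 30 µM at 37°C and 5% CO2. The cells had been seeded at 3 × 10^3 cells/well in 96-well plates 24 h before treatment. Inhibition of cell viability is reported as a fraction, derived from viability normalised against untreated cells.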

Compound	inhibition of cell viability
C[C@@H]1O[C@@H](O[C@H]2C(=O)c3c(O)cc(O)cc3O[C@@H]2c2ccc(O)c(O)c2)[C@H](O)[C@H](O)[C@H]1O [Astilbin]	-0.0142
CC(C)=CCOc1c2ccoc2cc2oc(=O)ccc12 [Isoimperatorin]	-0.0286
NC(=O)NCCC[C@H](N)C(=O)O [Citrulline]	-0.126
c1coc(CNc2ncnc3[nH]cnc23)c1 [Kinetin]	0.00365
Oc1cc(O)c2c(c1)O[C@H](c1ccc(O)c(O)c1)[C@@H](O)C2 [Cianidanol]	0.298
COc1c2occc2cc2ccc(=O)oc12 [8-Methoxypsoralen]	0.302
Nc1ncnc2c1ncn2[C@@H]1O[C@H](COP(=O)(O)O)[C@@H](O)[C@H]1O [Adenosine 5'-monophosphate]	-0.0048
C[C@H]1[C@H](C)CC[C@]2(C(=O)O)CC[C@]3(C)C(=CC[C@@H]4[C@@]5(C)C[C@@H](O)[C@H](O)[C@@](C)(CO)[C@@H]5[C@H](O)C[C@]43C)[C@H]12 [Madecassic acid]	-0.00715
Cc1cc(O)c2c(c1)C(=O)c1cc(O)cc(O)c1C2=O [Emodin]	0.493
C=C1CC[C@@H]2[C@](C)(CO)[C@H](O)CC[C@@]2(C)[C@H]1C/C=C1\C=COC1=O [Dehydroandrographolide]	0.14
C[C@H](O)[C@H]1CC[C@H]2[C@@H]3CC[C@@H]4C[C@H](O)CC[C@]4(C)[C@H]3CC[C@]12C [5Beta-Pregnane-3Alpha,20alpha-Diol]	-0.113
CC(=O)N[C@H]1[C@H]([C@H](O)[C@H](O)CO)OC(O)(C(=O)O)C[C@@H]1O (some centres not stated) [N-Acetylneuraminic acid]	-0.0072
O=C(/C=C/c1ccc(O)c(O)c1)O[C@H](Cc1ccc(O)c(O)c1)C(=O)O [Rosmarinic acid]	0.0726
O=C(O)/C=C/c1ccccc1 [Cinnamic acid]	-0.0303
C[C@]12CCC(=O)C=C1CC[C@@H]1[C@@H]2CC[C@@]2(C)[C@H]1CC[C@]2(O)C(=O)CO [Cortodoxone]	-0.112
CN[C@@H]1[C@H](O)[C@H](NC)[C@H]2O[C@@]3(O)C(=O)C[C@@H](C)O[C@H]3O[C@@H]2[C@H]1O [Spectinomycin dihydrochloride]	0.186
NCCc1c[nH]cn1 [Histamine]	0.233
C[C@@H]1O[C@@H](O[C@@H]2[C@@H](O)[C@H](OCCc3ccc(O)c(O)c3)O[C@H](CO[C@@H]3O[C@H](CO)[C@@H](O)[C@H](O)[C@H]3O)[C@H]2OC(=O)/C=C/c2ccc(O)c(O)c2)[C@H](O)[C@H](O)[C@H]1O [Echinacoside]	0.128
Cc1nc(C)c(C)nc1C [Ligustrazine hydrochloride]	-0.157
CC(C)(S)[C@@H](N)C(=O)O [Artamine]	0.0772
CC(C)[C@@H]1CC[C@@H](C)C[C@H]1O [L-Menthol]	0.178
NCCC[C@H](N)C(=O)O [L-Ornithine]	-0.0432
OC[C@H]1O[C@@H](O[C@@H]2OC=C[C@H]3[C@H](O)[C@@H]4O[C@]4(CO)[C@@H]23)[C@H](O)[C@@H](O)[C@@H]1O [Catalpol]	-0.0576
C[C@H]1COC2=C1C(=O)C(=O)c1c2ccc2c1CCCC2(C)C [Cryptotanshinone]	1 (active)
CC(C)=CCC/C(C)=C/CC/C(C)=C/CC/C(C)=C/CC/C(C)=C/CC/C(C)=C/CC/C(C)=C/CC/C(C)=C/CC/C(C)=C/CO [Solanesol]	0.301
CC(=O)OCC(=O)[C@@]1(O)CC[C@H]2[C@@H]3CCC4=CC(=O)C=C[C@]4(C)[C@@]3(Cl)[C@@H](Cl)C[C@@]21C [Dichlorisone Acetate]	-0.129
CC[C@]1(O)C[C@H]2CN(CCc3c([nH]c4ccccc34)[C@@](C(=O)OC)(c3cc4c(cc3OC)N(C=O)[C@H]3[C@@](O)(C(=O)OC)[C@H](OC(C)=O)[C@]5(CC)C=CCN6CC[C@]43[C@@H]65)C2)C1 [Vincristine sulfate]	0.847 (active)
